Most compounds without a hit are left out; they make up all but 0.93% or so of the library.
CDC25B-CDK2 inh: human CDC25B-CDK2/CyclinA binding inhibition | 94,000 tested, 0.72% active | HTRF CDC25B-CDK2/CyclinA binding, anti-His/anti-Flag; active compounds read high | P30305+P24941 | z-score (concentration not given with the values) | AID 1259370; in the data active = z-score above about 3.2
TAR Tat displ: HIV-1 TAR-Tat binding disruption | z-score (test concentration not listed) | 100,000 tested, 0.6% active | HIV-1 TAR RNA, Tat peptide displacement FRET; active compounds read high; active = z-score of 3 or more in at least 2 runs
* hit, by the source's call; . = not tested or not shown.

SMILES	CDC25B-CDK2 inh	TAR Tat displ
CCn1c(C2CC(=O)N(C)C2)nc2ccccc21 (stereo unspecified)	-0.87	0.16
COc1cc(NC(=O)CC(C)S(=O)(=O)c2ccc3c(c2)CCN3C(=O)C2CC2)cc(OC)c1 (stereo unspecified)	.	-0.1
COC(=O)c1cc2oc3ccccc3c2n1CC(=O)NCc1ccco1	4.1	8*
Cc1c(Cl)cccc1N1CSC2=C(C#N)C(c3cccs3)CC(=O)N2C1 (stereo unspecified)	7.9*	-0.6
CC(=O)Nc1ccc(S(=O)(=O)Nc2cccc(C(=O)Nc3ccccc3C(=O)O)c2)cc1	-2.6	.
C=CCSCC=C	.	15*
COc1ccc(/C(O)=C2\C(=O)C(=O)N(CCCN3CCOCC3)C2c2ccc(F)cc2)cc1 (stereo unspecified)	-1.1	1.9
COc1ccc2c(c1)NC(c1ccc(N(C)C)cc1)=NC(c1cccs1)=N2	0.62	1.8
CC1CCCCN1C(=O)Cn1c(=O)oc2cc(S(=O)(=O)N3CCc4ccccc43)ccc21 (stereo unspecified)	-1.3	.
CCOc1cc(C2CC(=O)N3CN(c4ccccc4)CSC3=C2C#N)cc(Br)c1O (stereo unspecified)	8.8*	31*
CC(C)OC(=O)Cn1c2ccc(Cl)cc2c2nc3ccccc3nc21	-1.4	2.6
O=[N+]([O-])c1ccc(NCc2ccncc2)nc1	-2.6	.
O=C(Cn1cnc2c(nc3n2CCCCC3)c1=O)N1CCN(c2ccccc2)CC1	.	-0.31
CCOC(=O)c1cc(-c2ccccc2)sc1NC(=O)CSc1nc2ccccc2s1	-0.35	.
Cn1c(=O)c2c(-c3ccccc3Br)n(-c3ccccc3N)cc2n(C)c1=O	0.87	2.5
CCOC(=O)c1sc(=S)n(-c2ccc(OC)cc2)c1N	17*	1.1
CC1CCC(NC(=O)C2(C)Cn3c(ccc3-c3ccco3)C(=O)N2Cc2cccs2)CC1 (stereo unspecified)	.	0.47
Cc1cc(C)n2c(SCc3ccc(C(=O)c4ccccc4)cc3)nnc2n1	8.3*	1.5
Oc1ccc(-c2csc(Nc3ncccn3)n2)cc1O	-6.2	.
C=CCSc1nc2c(c(=O)[nH]1)C(c1ccc(O)c(O)c1)CC(=O)N2 (stereo unspecified)	16*	19*
O=C(O)c1cccn1Cc1ccc(F)cc1	2.2	0.54
CCC(=O)Nc1ccccc1SCc1cc(=O)n2nc(C)sc2n1	.	-0.12
Cc1cc2c3c([nH]c2cc1S(=O)(=O)Nc1ccc(Cl)cn1)CC(C)(C)CC3=O	.	-0.27
COc1cccc(C2CC(=O)N3CN(CCCc4ccccc4)CSC3=C2C#N)c1 (stereo unspecified)	5*	1.4
COc1c(O)cc2c(c1O)[C@@H]1O[C@H](CO)[C@@H](O)[C@H](O)[C@H]1OC2=O	.	1.9
SMILES	CDC25B-CDK2 inh	TAR Tat displ
COc1cc2ncc(S(=O)(=O)c3ccccc3)c(N3CCC(C)CC3)c2cc1OC	1.6	1
CN(C)CCNc1cc(N2CCCCC2)c2noc3c2c1C(=O)c1ccccc1-3	6.2*	17*
Cc1ccc(N2CSC3=C(C#N)C(c4cccs4)CC(=O)N3C2)cc1C (stereo unspecified)	6.2*	-1.5
CCCCC(=O)OC1=C(C(=O)OC)N(CC)S(=O)(=O)c2ccccc21	-2.4	-0.53
CCC1CCCCN1CCCNC(=O)C1CCCN(S(=O)(=O)N2CC(C)CC(C)C2)C1 (stereo unspecified)	.	1.3
COC(=O)c1[nH]c2sc3c(c2c1-n1cccc1)CCCC3	13*	1.6
Cc1cc(C(=O)C(=O)Nc2nnc(-c3ccco3)s2)c(C)n1-c1cccc(Cl)c1	-0.62	8.6*
O=C(Nc1cccc(Br)c1)c1cc(-c2cccs2)on1	0.48	0.18
CCOC(=O)c1nn(-c2ccc(Cl)cc2)c(=O)c(C#N)c1C	-1.2	0.3
CCc1c(C)oc2cc3ccccc3c-2c1C	-0.69	.
Cn1c(=O)oc2cc(S(=O)(=O)NCc3cccn3Cc3cccc(F)c3)ccc21	.	-0.44
CCOC(=O)c1nn(-c2ccccc2)c(=O)c2c(N)scc12	19*	-4.9
Cc1sc2c(c1C)CSC(C(=O)NCc1ccco1)=C2	.	3.6*
O=C(CSc1ccc2nnc(-c3cccc(F)c3)n2n1)Nc1ccc2c(c1)OCCO2	-12	.
CN(C)CCCNc1cc(N2CCCC2)c2noc3c2c1C(=O)c1ccccc1-3	1.9	8.8*
CCCS(=O)(=O)N1CCCc2ccc(NS(=O)(=O)c3ccc(C)cc3)cc21	.	1.2
CCCCN(C)S(=O)(=O)c1ccc2c(c1)CCCC(=O)N2	.	-0.09
O=C(Nc1nnc(-c2cccs2)o1)c1ccc2c(c1)OCCO2	.	1.1
O=C(O)CCCNc1cc(N2CCC(=O)CC2)c2noc3c2c1C(=O)c1ccccc1-3	14*	27*
CCn1c2ccccc2c2cc(CN3CCN(Cc4ccc(SC)cc4)CC3)ccc21	11*	.
COc1ccc(-c2nc(-c3c(C)[nH]c4ccccc34)cs2)cc1OC	-1.1	.
CCOc1ccc(C2CC(=O)N3CN(c4ccc(OCC)cc4)CSC3=C2C#N)cc1 (stereo unspecified)	2.1	0.45
Oc1cc(O)c2c(c1)O[C@H](c1ccc(O)c(O)c1)[C@@H](O)C2	-0.87	11
O=C(Nc1ccccc1)Nc1ccccc1N1CCOCC1	-1.8	.
Cc1cc(NCc2ccc3c(c2)OCO3)n2nc(-c3ccco3)nc2n1	.	-1.3
SMILES	CDC25B-CDK2 inh	TAR Tat displ
O=[N+]([O-])c1cccnc1ON=C(c1cccs1)c1cccs1	1.2	.
CCSc1nnc2c(n1)OC(c1ccc(C(=O)O)cc1)Nc1ccc(Br)cc1-2 (stereo unspecified)	1.5	-1
CCOC(=O)c1c(N)n(-c2ccc(C)c(C)c2)c2nc3ccccc3nc12	-2.2	1.6
O=C1Cc2cc(S(=O)(=O)NCc3ccccc3)ccc2N1	.	1.4
N#CC1=C2SCN(c3ccccc3F)CN2C(=O)CC1c1c(F)cccc1Cl (stereo unspecified)	-1.1	-2
CCOc1ccc(C2C(C#N)=C(N)Oc3n[nH]c(C)c32)cc1Br (stereo unspecified)	-0.27	0.41
O=C(C1CCCN(S(=O)(=O)N2CCCCC2)C1)N1CCN(c2ccccc2)CC1 (stereo unspecified)	.	15*
COc1ccc(C2CC(=O)N3CN(C4CCCC4)CSC3=C2C#N)cc1OC (stereo unspecified)	5.9*	-2.1
N#CC1=C2SCN(Cc3ccco3)CN2C(=O)CC1c1cccc(F)c1 (stereo unspecified)	0.33	-1.2
CCOC(=O)CN1CSC2=C(C#N)C(c3ccc(Cl)cc3)CC(=O)N2C1 (stereo unspecified)	3.8*	3.3
COC(=O)c1cc2sccc2n1CC(=O)c1ccccc1	9.2*	0.2
Cc1ccc(N=C2NC(=O)/C(=C/c3ccc(O)c(Br)c3)S2)cc1Cl	8.8*	.
Cc1cc(NC(=O)NN2CCOCC2)no1	-1.5	.
CCc1cc2c3c([nH]c2cc1S(=O)(=O)NCc1cccnc1)CC(C)(C)CC3=O	.	1.3
CC(=O)Nc1ncc2c(n1)CC(c1ccco1)CC2=O (stereo unspecified)	3	-0.17
O=C(CSc1ccsc1[N+](=O)[O-])Nc1cc(F)ccc1F	-4.8	4.2
O=C(Nc1c(C(c2ccc(Br)cc2)N2CCOCC2)oc2ccccc12)c1cccs1 (stereo unspecified)	-1.1	-0.79
Cn1ncc2c(N3CCCC3)nc(N3CCOCC3)nc21	.	1.8
CCN1CCN(C(=O)C2=CC(c3ccc4c(c3)OCO4)=NS(=O)(=O)N2C)CC1	-2	0.78
N.N.N.N.N.N.N.N.N.N.N.N.N.N.O.O.[Cl-].[Cl-].[Cl-].[Cl-].[Cl-].[Cl-].[Ru+4].[Ru+5].[Ru+5]	4.2*	.
O=C(CSc1nc2ccccc2c(=O)[nH]1)NCc1ccc2c(c1)OCO2	.	14*
CCOc1cc(C2C(C#N)=C(N)OC3=C2C(=O)CC(C)(C)C3)ccc1OC (stereo unspecified)	-0.6	.
C=C(C)Cn1c(C2CC(=O)N(c3cccc(OC)c3)C2)nc2ccccc21 (stereo unspecified)	-1	0.65
Clc1ccc(Cc2nnc3sc(/C=C/c4cccs4)nn23)cc1	-1.5	1.1

From PubChem
